IDE exosite inh – insulin-degrading enzyme (human) exo-site inhibition; purified IDE, FL-6b probe fluorescence polarization; active compounds read low; z-score at 20 µM; hit rate 6.3% among 17,000; AID 1259349;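 active = z-score of -3 or lower, meaning strong loss of probe binding signal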;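 also: His-tagged human IDE residues 42-1019 made in E. coli with 30 nM FL-6b probe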
Target sequence (P14735 42-1019 limits assumed): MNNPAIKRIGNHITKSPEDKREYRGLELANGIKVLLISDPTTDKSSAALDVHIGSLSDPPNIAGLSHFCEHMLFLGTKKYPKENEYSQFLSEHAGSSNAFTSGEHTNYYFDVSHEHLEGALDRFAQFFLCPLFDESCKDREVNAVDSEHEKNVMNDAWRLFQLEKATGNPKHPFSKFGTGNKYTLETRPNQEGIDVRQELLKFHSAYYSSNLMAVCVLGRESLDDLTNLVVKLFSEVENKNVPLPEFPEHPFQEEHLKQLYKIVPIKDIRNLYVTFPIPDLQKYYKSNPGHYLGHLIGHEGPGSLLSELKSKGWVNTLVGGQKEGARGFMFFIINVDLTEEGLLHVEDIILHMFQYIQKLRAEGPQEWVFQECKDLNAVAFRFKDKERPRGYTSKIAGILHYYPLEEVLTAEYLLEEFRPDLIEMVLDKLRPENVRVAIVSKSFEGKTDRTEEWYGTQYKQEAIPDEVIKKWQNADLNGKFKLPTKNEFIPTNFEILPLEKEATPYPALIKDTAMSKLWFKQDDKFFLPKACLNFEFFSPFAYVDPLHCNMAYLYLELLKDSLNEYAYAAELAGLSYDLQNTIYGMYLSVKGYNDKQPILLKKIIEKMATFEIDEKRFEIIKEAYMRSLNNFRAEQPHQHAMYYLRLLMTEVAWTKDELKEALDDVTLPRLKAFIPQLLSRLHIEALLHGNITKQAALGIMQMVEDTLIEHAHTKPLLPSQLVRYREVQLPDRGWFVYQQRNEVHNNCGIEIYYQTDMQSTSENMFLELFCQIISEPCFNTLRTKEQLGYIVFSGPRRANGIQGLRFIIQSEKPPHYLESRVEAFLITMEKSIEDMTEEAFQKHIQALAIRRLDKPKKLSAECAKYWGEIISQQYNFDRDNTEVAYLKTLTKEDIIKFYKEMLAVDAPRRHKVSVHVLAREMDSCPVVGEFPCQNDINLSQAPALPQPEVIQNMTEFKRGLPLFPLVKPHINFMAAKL
The depositor's hits bear a star; ! = a repeat was not active. The full list was thinned out, with hits kept by preference.

SMILES	IDE exosite inh
C[C@H](CO)N1C[C@H](C)[C@@H](CN(C)Cc2ccc(C(=O)Nc3ccccc3N)cc2)Oc2ccc(NC(=O)Cn3cnnn3)cc2C1=O	1.03
COc1ccccc1NC(=O)N1CCCCN2[C@H](C1)[C@@H](c1ccc(-c3ccc(C)cc3)cc1)[C@@H]2CO	3
N#C[C@H]1[C@H](c2ccccc2)[C@@H](CO)N1C(=O)Nc1cccc(F)c1	-1.3
CCCC(=O)N1CC2(C1)CN(Cc1cccnc1)[C@@H](CO)c1[nH]c3cc(OC)ccc3c12	-2.29
CN(C)CC(=O)N1[C@H](CO)[C@H](c2ccc(/C=C/c3ccccc3)cc2)[C@@H]1C#N	-1.46
O=C(c1cnccn1)N1CC(=O)N2[C@@H](CO)[C@H](c3ccc(/C=C/c4ccccc4)cc3)[C@@H]2C1	-6.47*
COc1cccc(-c2ccc([C@@H]3[C@H](CO)N4CCCCN(C(=O)NC(C)C)C[C@@H]34)cc2)c1	-6.52*
O=C(CC1CC1)N1CC(=O)N2[C@@H](CO)[C@@H](c3ccc(C#Cc4ccc(F)cc4)cc3)[C@@H]2C1	2.45
O=C(c1ccc(F)cc1)N1CCCCN2[C@@H](CO)[C@H](c3ccc(/C=C/c4ccccc4)cc3)[C@@H]2C1	-3.44*
Cc1ccccc1-c1ccc([C@H]2[C@H](CO)N3CCCCN(C(=O)c4cccnc4)C[C@@H]23)cc1	-3.87*
C[C@@H]1CCCCO[C@@H](CN(C)S(=O)(=O)c2cn(C)cn2)[C@H](C)CN([C@H](C)CO)C(=O)c2cc(NC(=O)Nc3cccc4ccccc34)ccc2O1	-0.105
Cc1ccc(S(=O)(=O)Nc2ccc3c(c2)CC(=O)N([C@H](C)CO)C[C@H](C)[C@@H](CN(C)S(=O)(=O)c2ccccc2)O3)cc1	1.61
Cc1cccc(S(=O)(=O)N2C[C@H](O)COC[C@H]3O[C@H](CC(=O)Nc4ccccc4)CC[C@@H]32)c1	0.669
C/C=C/c1ccc([C@H]2[C@@H](CO)N(C(=O)c3ccccc3)C23CN(C(C)=O)C3)cc1	-1.59
OC[C@@H]1[C@@H](c2ccc(-c3ccc(F)cc3)cc2)[C@H]2CN(Cc3ccncc3)CCCCN12	5.3
O=C(Cc1ccccn1)N1CC(=O)N2[C@H](CO)[C@@H](c3ccc(C#CC4CCCCC4)cc3)[C@@H]2C1	0.0481
COc1cccc(S(=O)(=O)N2CCCCN3[C@@H](CO)[C@@H](c4ccc(-c5cncnc5)cc4)[C@@H]3C2)c1	-0.237
N#C[C@@H]1[C@H](c2ccccc2C2=CCCC2)[C@@H](CO)N1C(=O)c1ccccn1	0.485
COc1ccccc1-c1ccc([C@H]2[C@H](CO)N3CCCCN(Cc4ccncc4)C[C@@H]23)cc1	-8.05*
COc1cccc(NC(=O)N[C@H]2C=C[C@H](CC(=O)NCc3ccncn3)O[C@@H]2CO)c1	1.46
Cc1ccccc1-c1ccc([C@H]2[C@H](CO)N3C(=O)CN(C(=O)Nc4cccc(F)c4)C[C@@H]23)cc1	-3.03*
N#C[C@@H]1[C@@H](c2ccc(-c3cncnc3)cc2)[C@H](CO)N1C(=O)C1CCC1	4.66
COc1ccccc1-c1ccccc1[C@@H]1[C@@H](C#N)N(C(=O)CN(C)C)[C@H]1CO	-0.25
OC[C@H]1[C@@H](c2ccc(C#Cc3ccccc3)cc2)[C@H]2CN(Cc3cncnc3)CCCCN21	-0.515
COCC(=O)N1CC2(C1)CN(Cc1ccccc1F)[C@H](CO)c1[nH]c3cc(OC)ccc3c12	-2.22
SMILES	IDE exosite inh
C[C@@H]1CN([C@H](C)CO)C(=O)c2cc(C3=CCCCC3)cnc2O[C@@H]1CN(C)S(=O)(=O)c1cn(C)cn1	0.201
CCCNC(=O)N1CC(=O)N2[C@H](CO)[C@@H](c3ccc(-c4ccc(C)cc4)cc3)[C@@H]2C1	-0.421
COc1ccc2c3c([nH]c2c1)[C@@H](CO)N(CC1CC1)CC31CCN(C(=O)Nc2cccc(F)c2)CC1	-0.917
CCCNC(=O)N1CC2(C1)[C@@H](c1ccccc1)[C@@H](CO)N2C(=O)c1cccnc1	-0.00565
CCC(=O)NC[C@@H]1[C@@H](c2ccc(-c3cccc(F)c3)cc2)[C@H](CO)N1C(=O)CC	-0.665
CC(C)NC(=O)N1CCCCN2[C@H](CO)[C@H](c3ccc(C#Cc4ccccc4F)cc3)[C@H]2C1	-4.49*
CCN(C[C@@H]1[C@@H](c2ccccc2)[C@@H](CO)N1CC1CC1)C(=O)c1ccccc1F	5.2
COc1ccccc1S(=O)(=O)N1C[C@@H]2N[C@H](C1)C2c1ccc(-c2ccc(F)cc2)cc1 (some centres not stated)	3
O=S(=O)(Cc1ccccc1)N1CCCCN2[C@H](C1)[C@@H](c1ccc(C#Cc3ccccc3)cc1)[C@@H]2CO	-1.87
CC(C)N(C[C@H]1[C@H](c2ccccc2)[C@@H](CO)N1S(C)(=O)=O)C(=O)CN(C)C	0.682
C/C=C/c1ccc(C2[C@@H]3CN(S(=O)(=O)c4ccccc4)C[C@H]2N3)cc1 (some centres not stated)	0.064
CC(C)(O)C#Cc1ccc([C@@H]2[C@@H](CO)N3CCCCN(C(=O)c4ccncc4)C[C@H]23)cc1	3.27
O=C(CN1CCOCC1)N1CC(=O)N2[C@@H](CO)[C@H](c3ccc(/C=C/c4ccccc4)cc3)[C@@H]2C1	-8.18*
CN1C(=O)c2cc(NC(=O)Nc3ccccc3Cl)ccc2OC[C@@H]2O[C@H](CC(=O)NCCCN3CCOCC3)CC[C@@H]21	-4.65*
CCCN(C)C[C@H]1OCc2ccccc2-c2ccccc2C(=O)N([C@@H](C)CO)C[C@H]1C	-0.184
CC=Cc1ccc2n(c1=O)C[C@H]1[C@H](CO)[C@@H](C(=O)N[C@@H](C)c3ccccc3)[C@@H]2N1Cc1cncnc1 (mixture of isomers)	0.505
CCS(=O)(=O)N(C)C[C@@H]1N[C@H](CO)[C@@H]1c1ccc(C2=CCCCC2)cc1	-0.397
O=C(NC[C@H]1N[C@H](CO)[C@@H]1c1ccc(C2=CCCC2)cc1)C1CC1	1.28
CCC(=O)N1[C@@H](CO)[C@@H](c2ccccc2)C12CN(Cc1ccccc1Cl)C2	2.08
COCC(=O)N1CC(=O)N2[C@@H](CO)[C@@H](c3ccc(-c4cccnc4)cc3)[C@@H]2C1	3.39
COc1cccc(-c2ccc(C3[C@H]4CNC[C@@H]3N4C(=O)NC3CCCCC3)cc2)c1 (some centres not stated)	-3.77*!
COc1ccc2c3c([nH]c2c1)[C@H](CO)NCC31CN(C(=O)Nc2ccc3c(c2)OCO3)C1	1.46
N#C[C@H]1[C@H](c2ccc(C#Cc3ccccc3F)cc2)[C@H](CO)N1C(=O)c1cccnc1	-2.41
Cc1cccc(-c2ccc([C@H]3[C@@H](CO)N4CCCCN(S(=O)(=O)c5ccccc5F)C[C@H]34)cc2)c1	-3.53*
COc1ccccc1NC(=O)N1C[C@@H](O)COC[C@H]2O[C@H](CC(=O)NCCc3ccncc3)CC[C@@H]21	1.56
SMILES	IDE exosite inh
CNC[C@@H]1Oc2cc(C3=CCCC3)ccc2S(=O)(=O)N([C@@H](C)CO)C[C@H]1C	-0.886
COc1ccc2c3c(n(C)c2c1)[C@H](CO)N(C)CC31CCN(S(=O)(=O)c2cccc(F)c2)CC1	0.0827
CCS(=O)(=O)N1CCCCN2[C@H](CO)[C@H](c3ccc(C4=CCCC4)cc3)[C@H]2C1	4.11
CN1CCCCN2[C@H](CO)[C@H](c3ccc(-c4ccccc4)cc3)[C@H]2C1	4.31
COc1ccc2c3c(n(C)c2c1)[C@@H](CO)NCC31CCN(Cc2cc(F)ccc2F)CC1	-0.567
CCCNC(=O)N1CC(=O)N2[C@@H](CO)[C@H](c3ccc(C#Cc4ccccc4)cc3)[C@@H]2C1	-11*
OC[C@@H]1[C@@H](c2ccc(-c3ccccc3F)cc2)[C@@H]2CN(Cc3ccncc3)CCCCN12	-1.46
